Test results as given in PubChem BioAssay (NCATS).
“And” between values parts separate entries of the source, which are not always exact repeats. Equal values may be shown once. Records with an inconclusive call do not appear. Entries that show only a call come without a potency. Values without a mark were called inactive. The source made the active and inactive calls. Calls follow the shape of the dose curve; as a rule, active = well fitted curve in the direction sought with a large enough effect; inconclusive = small, poorly fitted or top-dose-only effect, or another doubt; inactive = no such curve, though single readings can be large; an effect the other way counts as inactive or inconclusive.

Assays:
[1] = target: Cellular tumor antigen p53 (Homo sapiens) (UniProt P04637); assay: Primary qHTS for small molecule compounds that upregulate eGFP-tagged delta133p53alpha (in N-terminal) cells. (AID 2060322); conditions: NCI-H358 eGFP-delta133p53alpha fluorescence, 24 h; activation: stronger effect = higher value; also: nearly all actives have a fitted effect of over 75% in size; also: potency is read from the fitted curve at half-maximal effect;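 as to activation: cells pre-induced with doxycycline then dosed without doxycycline; series mostly up to about 56 µM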
In short: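 NCI-H358 cells pre-induced 24 h with 10 ng/ml doxycycline for eGFP-delta133p53alpha, plated dox-free and exposed 24 h at 37C to titrated compounds. Fixed, Hoechst-stained; gated GFP peak intensity by laser scanning cytometry, normalized to DMSO (0%) and 57.5 uM 5-azacytidine (100%).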

[2] = target: Aldehyde dehydrogenase, mitochondrial (Homo sapiens) (UniProt P05091); assay: qHTS for Inhibitors of the Aldehyde Dehydrogenase Family (ALDH2) Primary screen (AID 2061308); also: nearly all actives have a fitted effect of over 55% in size
[3] = target: Retinaldehyde dehydrogenase 3 (Homo sapiens) (UniProt P47895); assay: qHTS for Inhibitors of the Aldehyde Dehydrogenase Family (ALDH1A3) Primary screen (AID 2061315)
[4] = BET inhibitor-based combinations targeting novel dependencies in MECOM-rearranged (r) AML: SET-2 cell line (AID 2202231); conditions: SET-2 AML cells viability, CellTiter-Glo luminescence, 48 h; viability: stronger effect = lower value, concentration not given here; also: nearly all actives have a fitted effect of over 35% in size; also: potency is read from the fitted curve at half-maximal effect
In short: (§1)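 Luminescent ATP readout (CellTiter-Glo) after 48 hr drug exposure gives viability. Curves span 11 concentrations and are normalized to DMSO and empty wells. Activity is reported as area under the curve and its Z-transform within each cell line.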

[5] = BET inhibitor-based combinations targeting novel dependencies in MECOM-rearranged (r) AML: OCI-AML3 cell line (AID 2202232); conditions: Potency: OCI-AML3 viability; also: nearly all actives have a fitted effect of over 35% in size; also: potency is read from the fitted curve at half-maximal effect
In short: as §1

[6] = BET inhibitor-based combinations targeting novel dependencies in MECOM-rearranged (r) AML: MV-4-11 cell line (AID 2202233); also: nearly all actives have a fitted effect of over 45% in size; also: potency is read from the fitted curve at half-maximal effect
In short: (§2)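 Luminescent ATP readout (CellTiter-Glo, 15 min at room temperature) after 48 hr drug exposure gave viability. Dose-response curves, normalized to DMSO and empty-well controls, were summarized as area under the curve and its mean-centred Z-score.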

[7] = BET inhibitor-based combinations targeting novel dependencies in MECOM-rearranged (r) AML: HNT-34 cell line (AID 2202234); also: nearly all actives have a fitted effect of over 35% in size; also: potency is read from the fitted curve at half-maximal effect
In short: as §2

[8] = BET inhibitor-based combinations targeting novel dependencies in MECOM-rearranged (r) AML: UCSD-AML1 cell line (AID 2202235); also: nearly all actives have a fitted effect of over 40% in size; also: potency is read from the fitted curve at half-maximal effect
In short: as §2

[9] = BET inhibitor-based combinations targeting novel dependencies in MECOM-rearranged (r) AML: AML-191 cell line (AID 2202236; also: nearly all actives have a fitted effect of over 35% in size; also: potency is read from the fitted curve at half-maximal effect)
In short: as §1

[10] = BET inhibitor-based combinations targeting novel dependencies in MECOM-rearranged (r) AML: AML-194 cell line (AID 2202237; also: nearly all actives have a fitted effect of over 40% in size; also: potency is read from the fitted curve at half-maximal effect)
In short: as §1

Cellular tumor antigen p53 (Homo sapiens), sequence (P04637 whole entry, looked up): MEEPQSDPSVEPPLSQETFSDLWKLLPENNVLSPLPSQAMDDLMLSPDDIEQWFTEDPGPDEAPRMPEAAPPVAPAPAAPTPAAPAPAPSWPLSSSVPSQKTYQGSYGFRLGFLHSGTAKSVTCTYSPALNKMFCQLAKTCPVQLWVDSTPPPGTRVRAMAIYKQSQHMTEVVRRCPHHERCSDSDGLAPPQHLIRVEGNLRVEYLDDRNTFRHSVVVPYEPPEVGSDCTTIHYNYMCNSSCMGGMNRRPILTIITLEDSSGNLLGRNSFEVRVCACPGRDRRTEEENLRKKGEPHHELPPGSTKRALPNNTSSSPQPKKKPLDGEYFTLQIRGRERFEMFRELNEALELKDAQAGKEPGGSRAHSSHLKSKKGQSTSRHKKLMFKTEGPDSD

CCCCCCCCCC(=O)N[C@@H](Cc1c[nH]c2ccccc12)C(=O)N[C@H](CC(N)=O)C(=O)N[C@@H](CC(=O)O)C(=O)N[C@@H]1C(=O)NCC(=O)N[C@@H](CCCN)C(=O)N[C@@H](CC(=O)O)C(=O)N[C@H](C)C(=O)N[C@@H](CC(=O)O)C(=O)NCC(=O)N[C@H](CO)C(=O)N[C@@H]([C@@H](C)CC(=O)O)C(=O)N[C@@H](CC(=O)c2ccccc2N)C(=O)O[C@@H]1C
activation [1]: -9.73% and 21% | Potency [2]: inactive | Potency [3]: inactive | viability [4]: 107% | Potency [5]: inactive | Potency [6]: inactive | Potency [7]: inactive | Potency [8]: inactive | Potency [9]: inactive | Potency [10]: inactive

Nc1ccn(C2CO[C@H](CO)O2)c(=O)n1 (stereo not given in full)
activation [1]: -4.75% | Potency [2]: inactive | Potency [3]: inactive | viability [4]: 113% | Potency [5]: inactive | Potency [6]: inactive | Potency [7]: inactive | Potency [8]: inactive | Potency [9]: inactive | Potency [10]: inactive

O=C1NC(=O)C(c2cnc3ccccn23)=C1c1cn2c3c(cc(F)cc13)CN(C(=O)N1CCCCC1)CC2
Potency [1]: 30.1 µM (active) | Potency [2]: inactive | Potency [3]: inactive | Potency [4]: 0.0417 µM (active) | Potency [5]: 2.95 µM (active) | Potency [6]: 186 nM (active) | Potency [7]: 0.0661 µM (active) | Potency [8]: 1.66 µM (active) | Potency [9]: 0.662 µM (active) | Potency [10]: 3.72 µM (active)

CNC(=O)c1cc(Oc2ccc(NC(=O)Nc3ccc(Cl)c(C(F)(F)F)c3)cc2)ccn1
activation [1]: 4.11% | Potency [2]: inactive | Potency [3]: inactive | Potency [4]: 26.3 µM (active) | Potency [5]: 9.34 µM (active) | Potency [6]: 13.2 nM (active) | Potency [7]: 10.5 µM (active) | Potency [8]: 18.6 µM (active) | Potency [9]: 14.8 µM (active) | Potency [10]: 16.6 µM (active)
